Among all 1,200 compounds or so, about 85 (7%) were called active. Calls follow the shape of the full dose curve. The list comes from a sample in which actives are over-represented; it also holds similar structures and randomly drawn compounds.
Biological target: Beta-2 adrenergic receptor (Homo sapiens) (UniProt P07550)
Assay: qHTS assay of beta-arrestin-biased ligands of beta2-adrenergic receptor: Hit Validation with GloSensor; as to activation: 0% is about no effect
Conditions: W9-Glo22F cells, GloSensor cAMP luminescence, beta2AR agonism; activation: at 46.1 µM (top of the series)
Excerpt: The concept of biased agonism is an emerging concept of molecular pharmacology which proposes that seven transmembrane receptors (7TMRs) or G protein-coupled receptors (GPCRs), exist in multiple signaling conformations and complexes and that ligands (either agonists or antagonists) can induce signaling biased responses for distinct signal transduction cascades.
Furthermore, accumulating evidence over the last decade has drawn attention to a novel function of beta-arrestins as signal transducers that scaffold various signaling molecules upon activation of 7TMRs. […] This beta-arrestin-biased signaling presumably leads to distinct physiological outcomes from those by G protein activation.
Additionally, the active receptor conformations which […] on this beta-arrestin signaling are likely different from those activating G protein signaling
The goal of this screening project is to discover and optimize novel beta-arrestin-biased ligands for beta2-AR signaling. A luminescent cell-based assay for beta2-AR-mediated agonism, known as the Tango assay, has been validated in which ligand binding of a recombinant beta2-AR and subsequent recruitment of a recombinant beta-arrestin lead to the release of the transcriptional activator tTA, which upregulates transcription of a tTA-responsive luciferase gene. […] After compounds were identified in this primary screen, they were tested in a counter screen that used luminescence as measure through the GloSensor reagent.
NIH Molecular Libraries Probe Production Network [MLPCN]
NIH Chemical Genomics Center [NCGC]
PI: Bryan Roth (UNC) and Bob Lefkowitz (Duke)
2 uL of W9-Glo22F cells are dispensed into a white 1536-well plate. They are incubated overnight at 37 deg C at 5% CO2. 23 nL of compounds and controls are pinned into the wells. Then 2 uL of GloSensor is added and the plate is incubated for 10 min at room temperature.The plates are then read on the ViewLux for luminescence.
Potency is read from the fitted curve at half-maximal effect.

Beta-2 adrenergic receptor (Homo sapiens), sequence (P07550 whole entry, looked up): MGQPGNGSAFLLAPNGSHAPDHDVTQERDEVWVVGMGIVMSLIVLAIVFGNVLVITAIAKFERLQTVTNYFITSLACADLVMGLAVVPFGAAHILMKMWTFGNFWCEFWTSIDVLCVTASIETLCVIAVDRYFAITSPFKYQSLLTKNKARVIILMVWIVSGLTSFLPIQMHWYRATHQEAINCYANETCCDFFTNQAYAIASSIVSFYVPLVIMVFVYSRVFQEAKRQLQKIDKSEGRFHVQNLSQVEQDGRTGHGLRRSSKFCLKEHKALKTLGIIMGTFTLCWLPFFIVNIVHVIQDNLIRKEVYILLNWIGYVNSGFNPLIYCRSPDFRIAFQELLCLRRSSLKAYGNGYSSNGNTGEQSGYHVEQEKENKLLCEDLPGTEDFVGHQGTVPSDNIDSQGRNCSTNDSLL

Potency, active:
NC(=S)N=Nc1c(O)n(CCCl)c2ccccc12 25.9 µM
Cc1cccc(N=C2NC(=O)/C(=C/c3cccs3)S2)c1 1.03 µM
O=C(O)/C=C/c1nc(-c2ccccc2)n2ccccc12 25.9 µM
CCNc1nc(NC(C)CC)nc(ON=C(C)C)n1 (stereo unspecified) 32.6 µM
COc1ccc(Oc2nc(-c3ccncc3)nc3ccccc23)cc1 29.1 µM
CCC(NC(C)C)C(O)c1ccc(O)c2[nH]c(=O)ccc12 (stereo unspecified) 0.0058 µM
CNc1sc(C(=O)c2ccccc2F)c(N)c1-c1nc2ccccc2s1 18.4 µM
CCNc1nc(NCC)nc(N(C)/N=C/c2ccco2)n1 20.6 µM
OCc1ccnc2c(O)cccc12 25.9 µM
C=CC[n+]1c(-c2ccc(OC)c(OC)c2)csc1NNC(=O)Nc1ccccc1 10.3 µM
COc1ccc(C(=O)C2CCCN(C/C=C/c3ccccc3OC)C2)c(OC)c1 (stereo unspecified) 18.4 µM
S=c1nc(-c2ccccc2)[nH]c2ccccc12 32.6 µM
CCCCCC1CC(/C(C)=N/NC(N)=O)OC1=O (stereo unspecified) 29.1 µM
COc1cc(/C=C2\SC(=N)N(c3ccc4c(c3)OCO4)C2=O)cc(OC)c1O 20.6 µM
CC1=NN(C(N)=S)C(=O)C1N=Nc1ccccc1 (stereo unspecified) 18.4 µM
Cc1cc(C)nc(-n2nc(C)cc2NC(=O)CN2CCCC2)n1 20.6 µM
COc1cccc(Oc2cnc(N)nc2-c2ccc(OC)cc2O)c1 23.1 µM
NC(=S)N/N=C/c1ccc(-c2cccc([N+](=O)[O-])c2)o1 20.6 µM
FC(F)(F)c1cc(Nc2ccccc2)nc(-c2ccccn2)n1 18.4 µM
COc1cc([N+](=O)[O-])c2nccnc2c1 16.4 µM
Cc1cc(C)nc(-n2nc(C)cc2NC(=O)CN2CCC(C)CC2)n1 29.1 µM
COCCNC(=S)N/N=C(\C)c1ccccc1F 29.1 µM

Potency, inactive:
CCCCCCCCN1C(=O)N(C)C(N(O)C(=O)NC)C1(C)C (stereo unspecified)
O=C(NCc1ccco1)c1cccn2c(=O)c3c4c(sc3nc12)CCCC4
CCCCCOCC1CC(C/C(C)=N/NC(N)=S)C(=O)O1 (stereo unspecified)
NC(=S)N/N=C/c1ccccc1OC(=O)c1cc2ccccc2oc1=O
CN(C)S(=O)(=O)c1cccc(NC(=S)N/N=C/c2ccco2)c1
COC(=O)c1c(NC(=O)CS(=O)(=O)c2ccccc2)sc(C)c1C
COC(=O)c1cc2sc(Cl)cc2n1CC(=O)Nc1ccc(OC)c(OC)c1OC
Cc1ccc(NC(=S)N2CCn3cccc3C2c2cccnc2)cc1 (stereo unspecified)
C/C(CCC1CC(C)(C)OC1=O)=N\NC(N)=S (stereo unspecified)
Cc1ccc2c(c1)[C@H]1[C@H](CO2)[C@H](c2ccccc2)[C@]2(C)C(=O)Nc3ccccc3C(=O)N12
CNC(=S)N/N=C1\CC(c2ccccc2)Oc2ccccc21 (stereo unspecified)
O=C1c2ccccc2[C@@H]2C[C@@H](O)[C@H](Nc3cccc4ccccc34)CCN12
CCNC(=S)N/N=C/c1ccco1
CCOC(=O)NC(=S)Nc1ccc(C(C)(C)C)cc1
Cc1ccc(CONC(=O)c2ccccc2Cl)cc1
CC1CCN(c2c(NCc3ccc(C(=O)NCCc4ccc(Cl)cc4)cc3)c(=O)c2=O)CC1
CCc1n[nH]c(=S)n1/N=C/c1ccc(N(CC)CC)cc1
Cc1cccc(NC(=S)NC(=O)C2CC2)c1
COc1cccc([C@@H]2Oc3ccc(Br)cc3C(=O)[C@H]2OC(=O)NC2CCCC2)c1
CCOC(=O)C1=C(C)N(c2ccc(OC)cc2)C(=O)/C1=C\c1ccc(O)c(OCC)c1
COc1cc(/C=C2\CC(C(C)(C)C)C/C(=C\c3cc(OC)c(OC)c(OC)c3)C2=O)cc(OC)c1OC (stereo unspecified)
S=c1[nH]nc(-c2ccco2)n1/N=C/C(Cl)=C/c1ccccc1
COc1ccc2cc1Oc1ccc(cc1)C[C@H]1c3cc(c(OC)cc3CCN1C)Oc1c(O)c(OC)cc3c1[C@H](C2)N(C)CC3
O=C(CN1C(=O)C2C3CC(C(Br)C3Br)C2C1=O)N1CCN(Cc2ccccc2)CC1 (stereo unspecified)
Cc1ccc2nc(C)c(C(=O)N/N=C/c3cccs3)n2c1
CN(C)CCCn1c(SCC(=O)Nc2nccs2)nnc1-c1ccncc1
Cc1cc(-c2n[nH]c(=S)n2/N=C/C(Br)=C/c2ccccc2)n[nH]1
Clc1ccccc1C1Nc2cccc3cccc(c23)N1
CCC(C)NC(=O)C1CCN(S(=O)(=O)N2CCC3(CC2)OCCO3)CC1 (stereo unspecified)
O=S(=O)(N1CCOCC1)N1CCOCC1
CC1CN(C(=S)NC(=O)c2ccc([N+](=O)[O-])cc2)CC(C)O1 (stereo unspecified)
CC1(C)CC(C)(c2ccc(O)cc2O)N(c2cccc(Cl)c2)C(=S)N1 (stereo unspecified)
O=C(Oc1ccc(Cl)c2cccnc12)c1ccco1
CCOc1ccc(C(=O)Nc2ccccc2OC(F)F)cc1
CC(c1ccccc1)n1c(-c2ccc(C(C)(C)C)cc2)n[nH]c1=S (stereo unspecified)
COc1cccc(NC(=S)NN=C2CCCCCC2)c1
COc1ccc(CN=C2NN=C(c3ccccc3)CS2)cc1
NC(=S)NN=C(c1ccccc1)c1ccccc1
CC1=NN(C(N)=S)C(=O)C1N=Nc1ccc(F)cc1 (stereo unspecified)
C/C(=N\NC(=S)NCc1ccccc1)c1ccccc1F
CC(=O)Nc1ccc(NC(=O)Cn2nc(C(=O)Nc3ccc(C)cc3)ccc2=O)cc1
Cc1ccc(NC(=S)NC(NC(=O)c2ccccc2)C(Cl)(Cl)Cl)c(C)c1 (stereo unspecified)
C/C(=N/NC(=O)c1ccoc1C)c1ccc(NC(=O)C2CCCC2)cc1
Cc1cc(N2Cc3ccccc3C2)ccc1C=O
CC(/C=C/c1ccccc1)=N\NC(N)=S
COCC(=O)Nc1c(C(=O)Nc2ccc3c(c2)OCCO3)oc2ccccc12
N=c1n(Cc2ccccc2)c2ccccc2n1Cc1ccccc1
CCC(Sc1nc(C)cc(=O)[nH]1)C(=O)Nc1nc2c(s1)CCCC2 (stereo unspecified)
CCOC(=O)c1ccccc1NC1c2ccccc2C(=O)N1C1CCN(C(=O)OCC)CC1 (stereo unspecified)
O=C(/C=C/c1ccccc1)Oc1cccc2cccnc12
C=C(C)CNC(=S)N/N=C/c1ccco1
CCN1CCN(C(=S)NC(=O)c2cccc(Br)c2)CC1
CC1=NN(C(N)=S)C(=O)C1N=Nc1cccc(C)c1 (stereo unspecified)
NC(=S)N/N=C/c1ccc(-c2ccc([N+](=O)[O-])cc2)o1
NC(=S)N/N=C1\CCOc2ccc(F)cc21
O=C(Nc1nc(-c2ccccn2)cs1)Nc1ccc(F)cc1F
CCNc1nc(NCC)nc(N/N=C/c2ccc(N(C)C)cc2)n1
CN(c1ccccc1)S(=O)(=O)c1ccc(C(=O)Nc2nccs2)cc1
COCCNC(=S)N/N=C(\C)c1ccc(Cl)c(Cl)c1Cl
COc1ccccc1N=NC1C(=O)N(C(N)=S)N=C1C (stereo unspecified)
NC(=S)N/N=C/c1ccc(-c2ccccc2)o1
CCC1(C)Nc2ccccc2C(=O)N1O (stereo unspecified)
CNc1sc(C(=O)c2cccs2)c(N)c1-c1nc2ccccc2s1
C=CCn1c(CCn2c3ccccc3c3ccccc32)n[nH]c1=S
COc1cc2c(cc1OC)C(C)N(C(=O)Cn1ncc3c1-c1cc(C)ccc1OC3)CC2 (stereo unspecified)
NC(=S)Nc1nc2ccccc2s1
O=C(CC(=O)Nc1cccc(F)c1)Nc1cccc(F)c1
COc1cccc(/C=N/Nc2nc(-c3cccnc3)nc3ccccc23)c1
CCN(CC)C(=O)CN(c1cccc(OC)c1)S(=O)(=O)c1ccc(C)cc1
CCN(CC)C(=O)[C@H]1CC(CC(=O)NCc2ccc(OC)c(OC)c2)C(=O)N2CCc3c([nH]c4ccccc34)[C@]12C (stereo partly specified)
COc1ccccc1-c1cc(C(=O)N2CCN(c3ccccc3OC)CC2)no1
O=C(/C=C/c1ccc(N2CCCCC2)c([N+](=O)[O-])c1)c1ccc(S(=O)(=O)N2CCCC2)cc1
CS/C(N)=N/N=C/c1cc(C)ccc1O
Cc1cccc(NC(=S)N/N=C/c2cccc([N+](=O)[O-])c2)c1
C=CCn1c(-c2ccccc2)c[nH]c1=S
S=c1[nH]nc(-c2ccccc2)n1C1C=CCCC1 (stereo unspecified)
S=C(NN=C1CCN(Cc2ccccc2)CC1)NC1CCCCC1
COc1ccc(C(CNC(=O)c2ccc(C)c(S(=O)(=O)Nc3ccccc3OC)c2)N2CCCC2)cc1 (stereo unspecified)
COc1ccc(/C=C/c2ccc3cccc(O)c3n2)c(OC)c1OC
CCc1cc2c(=O)[nH]c(-c3ccccn3)nc2s1
O=c1[nH]c(CSc2cccc[n+]2[O-])nc2ccccc12
O=C(CSc1n[nH]c(=O)n1-c1cccnc1)N1CCOCC1
CNC(=S)N/N=C/C1=CCC2CC1C2(C)C (stereo unspecified)
CN(C)/C=C/C(=O)c1ccc(F)cc1
O=C(Oc1c(Cl)cc(Cl)c2cccnc12)c1ccco1
COc1cccc(C(=O)C2CCCN(Cc3cccc(-n4nc(C)cc4C)c3)C2)c1 (stereo unspecified)
O=c1c2cn[nH]c2nc(SCc2ccccc2F)n1-c1ccc(Br)cc1
Cc1nc(SCC(=O)N2CCOCC2)c2c3c(sc2n1)CCC3

activation, active:
O=C(COC(=O)c1ccc(CO)cc1)NCc1cccs1 80.4%

From PubChem BioAssay AID588790 (National Center for Advancing Translational Sciences (NCATS), 2011)
